Results as given in PubChem BioAssay (EPA / NIEHS).
Activity calls are given as the source filed them. The calls were made as follows: active = hit-call score of the fitted dose curve at least 0.9, where 1 is the maximum; inactive = score below 0.9.

Assays:
[1] = read-out: serum amyloid A (SAA), SAA1 (gene 6288); assay: BSK_CASM3C_SAA: BioMAP Diversity Plus: CASM3C Assay for serum amyloid A (SAA) Biomarker Activity (AID 2283049); conditions: primary human coronary artery smooth muscle cells; actives raise or lower the signal
[2] = BSK_CASM3C_SRB: Viability Assessment in the BioMAP Diversity Plus: CASM3C Assay (AID 2283050); conditions: primary human coronary artery smooth muscle cells;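 also: cells exposed to compound for 24 h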
[3] = read-out: Thrombomodulin, THBD (gene 7056); assay: BSK_CASM3C_Thrombomodulin: BioMAP Diversity Plus: CASM3C Assay for Thrombomodulin Biomarker Activity (AID 2283051); conditions: primary human coronary artery smooth muscle cells; actives raise or lower the signal;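 also: thrombomodulin protein level measured by ELISA 24 h after dosing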
[4] = read-out: Tissue Factor, F3 (gene 2152); assay: BSK_CASM3C_TissueFactor: BioMAP Diversity Plus: CASM3C Assay for Tissue Factor Biomarker Activity (AID 2283052); conditions: primary human coronary artery smooth muscle cells; actives raise or lower the signal;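 also: cell surface tissue factor protein level read by ELISA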
[5] = read-out: Interferon-gamma inducible Protein 10 (IP10), CXCL10 (gene 3627); assay: BSK_hDFCGF_IP10: BioMAP Diversity Plus: hDFCGF Assay for Interferon-gamma inducible Protein 10 (IP10) Biomarker Activity (AID 2283053); conditions: primary human foreskin fibroblasts; actives raise or lower the signal
Summary of the method: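 ELISA read-out of IP-10 (CXCL10) from primary human skin fibroblasts, 24 h after compound addition. Gain or loss of signal versus DMSO baseline, bidirectional curve fitting.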

[6] = read-out: Urokinase-type plasminogen activator receptor (uPAR), PLAUR (gene 5329); assay: BSK_CASM3C_uPAR: BioMAP Diversity Plus: CASM3C Assay for Urokinase-type plasminogen activator receptor (uPAR) Biomarker Activity (AID 2283054); conditions: primary human coronary artery smooth muscle cells; actives raise or lower the signal;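 also: cell-surface uPAR protein level quantified by ELISA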
[7] = read-out: Vascular cell adhesion molecule 1 (VCAM1), VCAM1 (gene 7412); assay: BSK_CASM3C_VCAM1: BioMAP Diversity Plus: CASM3C Assay for Vascular cell adhesion molecule 1 (VCAM1) Biomarker Activity (AID 2283055); conditions: primary human coronary artery smooth muscle cells; actives raise or lower the signal;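 also: VCAM-1 protein level quantified by ELISA on the cells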
[8] = read-out: Collagen III, COL3A1 (gene 1281); assay: BSK_hDFCGF_CollagenIII: BioMAP Diversity Plus: hDFCGF Assay for Collagen III Biomarker Activity (AID 2283056); conditions: primary human foreskin fibroblasts; actives raise or lower the signal
Summary of the method: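 hDFCGF primary human dermal fibroblasts; 24 h chemical exposure; collagen III by ELISA; bidirectional curve fit vs DMSO baseline (gain or loss of signal).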

[9] = read-out: Epidermal growth factor receptor (EGFR), EGFR (gene 1956); assay: BSK_hDFCGF_EGFR: BioMAP Diversity Plus: hDFCGF Assay for Epidermal growth factor receptor (EGFR) Biomarker Activity (AID 2283057); conditions: primary human foreskin fibroblasts; actives raise or lower the signal
Summary of the method: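 ELISA readout of EGFR on human dermal fibroblasts (primary foreskin cells), 24 h post-dosing; bidirectional curve fit vs DMSO baseline, gain or loss of signal scored.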

[10] = read-out: Interleukin-8 (IL8), CXCL8 (gene 3576); assay: BSK_hDFCGF_IL8: BioMAP Diversity Plus: hDFCGF Assay for Interleukin-8 (IL8) Biomarker Activity (AID 2283058); conditions: primary human foreskin fibroblasts; actives raise or lower the signal
Summary of the method: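 ELISA read-out of IL-8 from primary human foreskin fibroblast cultures taken 24 h after dosing; values are bidirectional fits relative to DMSO vehicle.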

[11] = BSK_hDFCGF_Proliferation: Cell Proliferation Assessment in the BioMAP Diversity Plus: hDFCGF Assay (AID 2283059); conditions: primary human foreskin fibroblasts;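 also: curves fitted for both rise and fall of signal versus DMSO baseline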
Summary of the method: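 Primary human foreskin fibroblasts, sub-confluent; […]; 10% TCA fix, 0.1% SRB stain, A560 total protein. Gain/loss fitted bidirectionally vs DMSO control.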

[12] = read-out: Macrophage colony-stimulating factor (MCSF), CSF1 (gene 1435); assay: BSK_hDFCGF_MCSF: BioMAP Diversity Plus: hDFCGF Assay for Macrophage colony-stimulating factor (MCSF) Biomarker Activity (AID 2283060); conditions: primary human foreskin fibroblasts; actives raise or lower the signal
Summary of the method: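 ELISA read-out of M-CSF in human dermal foreskin fibroblast cultures, 24 h after chemical dosing; gain or loss of signal fitted bidirectionally relative to DMSO baseline.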

[13] = BSK_hDFCGF_SRB: Viability Assessment in the BioMAP Diversity Plus: hDFCGF Assay (AID 2283061); conditions: primary human foreskin fibroblasts;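 also: cells exposed to compound for 24 h before the read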
Summary of the method: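 Primary human foreskin fibroblasts; 24 h post-dose; fixed 10% TCA, stained 0.1% SRB, A560 read; total protein as overt cytotoxicity measure; curves fit bidirectionally vs DMSO control.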

[14] = read-out: TIMP metallopeptidase inhibitor 1 (TIMP1), TIMP1 (gene 7076); assay: BSK_hDFCGF_TIMP1: BioMAP Diversity Plus: hDFCGF Assay for TIMP metallopeptidase inhibitor 1 (TIMP1) Biomarker Activity (AID 2283062); conditions: primary human foreskin fibroblasts; actives raise or lower the signal
Summary of the method: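 ELISA readout of TIMP-1 from human dermal foreskin fibroblast cultures 24 h post-dosing. Curves were fitted in both directions against DMSO baseline, with SRB total-protein staining in parallel cultures as a cytotoxicity check.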

[15] = read-out: Monokine induced gamma interferon (MIG), CXCL9 (gene 4283); assay: BSK_hDFCGF_MIG: BioMAP Diversity Plus: hDFCGF Assay for Monokine induced gamma interferon (MIG) Biomarker Activity (AID 2283063); conditions: primary human foreskin fibroblasts; actives raise or lower the signal
Summary of the method: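 Fibroblasts (human foreskin, primary) dosed, 24 h, MIG by ELISA; fit bidirectional vs DMSO.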

[16] = read-out: Matrix Metallopeptidase 1 (MMP1), MMP1 (gene 4312); assay: BSK_hDFCGF_MMP1: BioMAP Diversity Plus: hDFCGF Assay for Matrix Metallopeptidase 1 (MMP1) Biomarker Activity (AID 2283064); conditions: primary human foreskin fibroblasts; actives raise or lower the signal
Summary of the method: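 MMP1 levels quantified by ELISA 24 h after dosing human dermal fibroblast cultures, with parallel SRB total-protein staining for overt cytotoxicity. Data fitted in both directions against DMSO baseline.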

[17] = read-out: Vascular cell adhesion molecule 1 (VCAM1), VCAM1 (gene 7412); assay: BSK_hDFCGF_VCAM1: BioMAP Diversity Plus: hDFCGF Assay for Vascular cell adhesion molecule 1 (VCAM1) Biomarker Activity (AID 2283065); conditions: primary human foreskin fibroblasts; actives raise or lower the signal;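 as to AC50: VCAM-1 protein level quantified by ELISA after 24 h chemical exposure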
Summary of the method: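 ELISA read-out of VCAM-1 on human skin fibroblasts, 24 h post-dose; gain or loss of signal fitted bidirectionally against DMSO baseline.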

[18] = read-out: Plasminogen activator inhibitor-1 (PAI1), SERPINE1 (gene 5054); assay: BSK_hDFCGF_PAI1: BioMAP Diversity Plus: hDFCGF Assay for Plasminogen activator inhibitor-1 (PAI1) Biomarker Activity (AID 2283066); conditions: primary human foreskin fibroblasts; actives raise or lower the signal
Summary of the method: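 ELISA readout of PAI-1 from primary human skin fibroblast cultures, 24 h after compound addition. Gain or loss of signal was fitted bidirectionally against DMSO baseline.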

[19] = read-out: Intercellular Adhesion Molecule 1 (ICAM1), ICAM1 (gene 3383); assay: BSK_KF3CT_ICAM1: BioMAP Diversity Plus: KF3CT Assay for Intercellular Adhesion Molecule 1 (ICAM1) Biomarker Activity (AID 2283067); conditions: primary human keratinocytes with fibroblasts; actives raise or lower the signal
Summary of the method: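 ELISA readout of ICAM-1; KF3CT human skin co-culture (keratinocytes + foreskin fibroblasts), 24 h post-dose; gain/loss fit vs DMSO baseline.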

[20] = read-out: Interferon-gamma inducible Protein 10 (IP10), CXCL10 (gene 3627); assay: BSK_KF3CT_IP10: BioMAP Diversity Plus: KF3CT Assay for Interferon-gamma inducible Protein 10 (IP10) Biomarker Activity (AID 2283068); conditions: primary human keratinocytes with fibroblasts; actives raise or lower the signal
Summary of the method: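 In a primary skin co-culture of keratinocytes and fibroblasts, IP-10 is quantified by ELISA at 24 h after dosing. SRB staining of parallel wells monitors overt toxicity. Curves are fitted both directions against DMSO.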

Measured: AC50

O=C(O)C(F)(F)C(F)(F)C(F)(F)C(F)(F)C(F)(F)C(F)(F)F
inactive: all assays above

ClC1=C(Cl)[C@]2(Cl)[C@H]3[C@H]([C@H]4C=C[C@H]3C4)[C@@]1(Cl)C2(Cl)Cl
active: [4] 0.266 µM | [8] 4.4 µM | [11] 8.76 µM | [12] 0.492 µM | [17] 6.26 µM | [18] 1.16 µM
inactive: all other assays above

CCOC(=O)/C=C(C)/C=C/C[C@@H](C)CCCC(C)C
inactive: [9] | [10]
active: [1] 33.1 µM | [2] 31 µM | [3] 35.8 µM | [4] 20 µM | [5] 31.4 µM | [6] 30.9 µM | [7] 20 µM | [8] 8.64 µM | [11] 9.55 µM | [12] 20 µM | [13] 25.1 µM | [14] 26.6 µM | [15] 33.2 µM | [16] 32.4 µM | [17] 20.7 µM | [19] 34.5 µM | [20] 33.4 µM

O=[N+]([O-])c1ccc(O)c([N+](=O)[O-])c1
inactive: all assays above

Nc1ncc([N+](=O)[O-])s1
inactive: all assays above

C(=NC1CCCCC1)=NC1CCCCC1
active: [1] 35.7 µM | [2] 20 µM | [3] 34.5 µM | [4] 25.1 µM | [5] 11.7 µM | [6] 26.8 µM | [7] 20 µM | [8] 33.2 µM | [10] 32.4 µM | [11] 20 µM | [12] 20 µM | [13] 13.8 µM | [14] 14.9 µM | [15] 26.8 µM | [16] 32.7 µM | [17] 10.7 µM | [18] 20 µM | [19] 20 µM | [20] 14.9 µM
inactive: [9]

NC(=O)O
inactive: all assays above

C[C@]12CCC(=O)C[C@@H]1CC[C@@H]1[C@@H]2CC[C@]2(C)[C@@H](O)CC[C@@H]12
inactive: all assays above

CCOP(=S)(OCC)Oc1nc(Cl)c(Cl)cc1Cl
active: [3] 26.9 µM | [5] 20 µM | [8] 9.2 µM | [11] 14.9 µM | [12] 11.9 µM | [16] 4.93 µM | [17] 7.1 µM | [18] 13.3 µM
inactive: all other assays above

CCOP(=S)(OCC)Oc1ccc(S(C)=O)cc1 (configuration not stated)
inactive: all assays above

Oc1cccc2cccnc12
active: [3] 4.74 µM | [5] 0.206 µM | [8] 3.47 µM | [9] 0.275 µM | [11] 0.852 µM | [12] 0.301 µM | [13] 0.564 µM | [14] 0.201 µM | [15] 0.169 µM | [16] 0.927 µM | [17] 1.03 µM | [18] 0.331 µM | [19] 2.14 µM | [20] 2.55 µM
inactive: [1] | [2] | [4] | [6] | [7] | [10]

COC[C@H](C)N(C(=O)CCl)c1c(C)csc1C
inactive: all assays above

CCC(=O)C(CC(C)N(C)C)(c1ccccc1)c1ccccc1 (configuration not stated)
inactive: all assays above

OCc1ccco1
active: [11] 29.6 µM
inactive: all other assays above

COP(=S)(OC)Oc1cc(Cl)c(Cl)cc1Cl
active: [1] 20 µM | [7] 16.5 µM | [8] 20 µM | [17] 25.4 µM
not listed: [12]
inactive: all other assays above

CC(C)CCCCCCOC(=O)c1ccccc1C(=O)OCCCCCCC(C)C
active: [4] 0.0332 µM
inactive: all other assays above

CC(=O)C(Cl)C(=O)N(C)C (configuration not stated)
active: [4] 7.43 µM | [7] 12 µM | [8] 13.8 µM | [11] 26 µM
not listed: [12]
inactive: all other assays above

C=CC(=O)OCCCCCC(C)C
inactive: all assays above

C=C(C)C(=O)[O][Sn]([CH2]CCC)([CH2]CCC)[CH2]CCC
inactive: [9]
active: [1] 0.366 µM | [2] 0.148 µM | [3] 1.54 µM | [4] 1.15 µM | [5] 0.148 µM | [6] 0.391 µM | [7] 0.148 µM | [8] 0.374 µM | [10] 0.148 µM | [11] 0.15 µM | [12] 0.148 µM | [13] 0.242 µM | [14] 0.344 µM | [15] 0.148 µM | [16] 0.148 µM | [17] 0.148 µM | [18] 0.254 µM | [19] 0.354 µM | [20] 0.181 µM

CCCCCCCCC(=O)NCc1ccc(O)c(OC)c1
active: [6] 20 µM | [8] 25.6 µM | [18] 0.155 µM
inactive: all other assays above

COc1cc(OC)nc(NC(=O)NS(=O)(=O)c2ncccc2C(=O)N(C)C)n1
inactive: all assays above

CN(C)N=O
inactive: all assays above

Cc1ccccc1N
inactive: all assays above

COC(=O)Cc1ccccc1
inactive: all assays above
